Reference: article PMC11006913
Positions count from the first letter of the chain named.

Legend:
Experiment in all cases: PBM; 200 nM protein, PBS
Conditions in all cases: dsDNA, one strand shown
[1] = target: HESX1 (Homo sapiens, UniProt Q9UBX0 95-180, R165K)
[2] = target: HESX1 (Homo sapiens, UniProt Q9UBX0 95-180)
[3] = target: HESX1 (Homo sapiens, UniProt Q9UBX0 95-180, R109Q)
[4] = target: HESX1 (Homo sapiens, UniProt Q9UBX0 95-180, P111T)
[5] = target: HESX1 (Homo sapiens, UniProt Q9UBX0 95-180, F115L)
Chain of HESX1 (Homo sapiens, UniProt Q9UBX0 95-180, F115L) (Q9UBX0 95-180 F115L): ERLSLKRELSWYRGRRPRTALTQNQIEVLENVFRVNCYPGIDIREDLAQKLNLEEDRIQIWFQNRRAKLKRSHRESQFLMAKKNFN

[6] = target: HOXB4 (Homo sapiens, UniProt P17483 148-234)
Chain of HOXB4 (Homo sapiens, UniProt P17483 148-234) (P17483 148-234): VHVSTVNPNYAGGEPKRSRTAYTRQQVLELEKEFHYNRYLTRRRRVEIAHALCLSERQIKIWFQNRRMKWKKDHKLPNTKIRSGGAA

[7] = target: CRX (Homo sapiens, UniProt O43186 26-111)
Chain of CRX (Homo sapiens, UniProt O43186 26-111) (O43186 26-111): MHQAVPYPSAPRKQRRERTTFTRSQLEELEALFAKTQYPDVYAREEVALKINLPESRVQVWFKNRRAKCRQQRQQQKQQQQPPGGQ

[8] = target: T1, PAX4 (Homo sapiens, UniProt O43316 9-242, R200K)
T1 sequence: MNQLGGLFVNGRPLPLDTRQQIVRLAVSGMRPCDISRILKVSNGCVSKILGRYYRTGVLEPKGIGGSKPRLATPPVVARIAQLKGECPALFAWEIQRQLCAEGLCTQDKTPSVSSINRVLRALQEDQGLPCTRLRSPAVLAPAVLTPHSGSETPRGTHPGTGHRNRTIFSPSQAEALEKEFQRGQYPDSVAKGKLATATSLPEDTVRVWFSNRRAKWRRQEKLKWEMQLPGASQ

[9] = target: T2, PAX4 (Homo sapiens, UniProt O43316 9-242)
T2 sequence: T1 sequence with K192R

[10] = target: HOXB4 (Homo sapiens, UniProt P17483 148-234, V174I)
Chain of HOXB4 (Homo sapiens, UniProt P17483 148-234, V174I) (P17483 148-234 V174I): as the sequence (P17483 148-234) above, with V27I counted along it

[11] = target: T3, NKX2-6 (Homo sapiens, UniProt A6NCS4 118-204, R150C)
T3 sequence: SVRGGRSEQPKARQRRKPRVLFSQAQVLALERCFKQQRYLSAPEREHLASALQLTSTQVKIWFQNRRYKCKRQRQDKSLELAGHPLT

[12] = target: CRX (Homo sapiens, UniProt O43186 26-111, E42D)
Chain of CRX (Homo sapiens, UniProt O43186 26-111, E42D) (O43186 26-111 E42D): as the sequence (O43186 26-111) above, with E17D counted along it

[13] = target: T4, PAX4 (Homo sapiens, UniProt O43316 9-242, R200Q)
T4 sequence: T1 sequence with K192Q

[14] = target: T5, PAX4 (Homo sapiens, UniProt O43316 9-242, F177V)
T5 sequence: T1 sequence with F169V, K192R

[15] = target: T6, PAX4 (Homo sapiens, UniProt O43316 9-242, F177Y)
T6 sequence: T1 sequence with F169Y, K192R

[16] = target: T7, PAX4 (Homo sapiens, UniProt O43316 9-242, R227W)
T7 sequence: T1 sequence with K192R, R219W

[17] = target: CRX (Homo sapiens, UniProt O43186 26-111, R41L)
Chain of CRX (Homo sapiens, UniProt O43186 26-111, R41L) (O43186 26-111 R41L): as the sequence (O43186 26-111) above, with R16L counted along it

[18] = target: SHOX (Homo sapiens, UniProt O15266 103-189)
Chain of SHOX (Homo sapiens, UniProt O15266 103-189) (O15266 103-189): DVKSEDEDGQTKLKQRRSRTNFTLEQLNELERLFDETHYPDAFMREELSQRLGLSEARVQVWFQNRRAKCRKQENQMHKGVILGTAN

[19] = target: SHOX (Homo sapiens, UniProt O15266 103-189, R173C)
Chain of SHOX (Homo sapiens, UniProt O15266 103-189, R173C) (O15266 103-189 R173C): as the sequence (O15266 103-189) above, with R71C counted along it

[20] = target: T8, VENTX (Homo sapiens, UniProt O95231 78-163, R121Q)
T8 sequence: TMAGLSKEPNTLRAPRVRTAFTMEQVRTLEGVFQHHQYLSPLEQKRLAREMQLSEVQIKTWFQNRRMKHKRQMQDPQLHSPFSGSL

[21] = target: HOXB9 (Homo sapiens, UniProt P17482 171-250, T197M)
Chain of HOXB9 (Homo sapiens, UniProt P17482 171-250, T197M) (P17482 171-250 T197M): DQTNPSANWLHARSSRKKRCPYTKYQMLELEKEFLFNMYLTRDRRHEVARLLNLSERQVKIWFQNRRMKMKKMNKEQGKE

[22] = target: HOXA4 (Homo sapiens, UniProt Q00056 201-287, W262R)
Chain of HOXA4 (Homo sapiens, UniProt Q00056 201-287, W262R) (Q00056 201-287 W262R): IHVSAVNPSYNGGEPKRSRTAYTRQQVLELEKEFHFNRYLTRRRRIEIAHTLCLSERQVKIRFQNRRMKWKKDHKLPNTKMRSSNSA

[23] = target: HOXC9 (Homo sapiens, UniProt P31274 178-260, K195R)
Chain of HOXC9 (Homo sapiens, UniProt P31274 178-260, K195R) (P31274 178-260 K195R): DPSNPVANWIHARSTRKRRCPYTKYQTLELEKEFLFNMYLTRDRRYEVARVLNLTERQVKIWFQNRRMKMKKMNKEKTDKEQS

[24] = target: T9, VENTX (Homo sapiens, UniProt O95231 78-163)
T9 sequence: T8 sequence with Q44R

[25] = target: HOXA7 (Homo sapiens, UniProt P31268 116-202)
Chain of HOXA7 (Homo sapiens, UniProt P31268 116-202) (P31268 116-202): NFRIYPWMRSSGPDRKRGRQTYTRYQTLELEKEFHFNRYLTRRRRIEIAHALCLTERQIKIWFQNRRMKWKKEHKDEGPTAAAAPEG

[26] = target: HOXC10 (Homo sapiens, UniProt Q9NYD6 254-340)
Chain of HOXC10 (Homo sapiens, UniProt Q9NYD6 254-340) (Q9NYD6 254-340): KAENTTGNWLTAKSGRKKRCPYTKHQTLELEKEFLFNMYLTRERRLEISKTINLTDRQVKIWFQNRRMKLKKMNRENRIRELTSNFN

[27] = target: T10, VENTX (Homo sapiens, UniProt O95231 78-163, Y115F)
T10 sequence: T8 sequence with Y38F, Q44R

[28] = target: HOXB6 (Homo sapiens, UniProt P17509 132-218, K202E)
Chain of HOXB6 (Homo sapiens, UniProt P17509 132-218, K202E) (P17509 132-218 K202E): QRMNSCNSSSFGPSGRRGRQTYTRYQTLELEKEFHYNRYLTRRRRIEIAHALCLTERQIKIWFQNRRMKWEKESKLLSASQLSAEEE

[29] = target: HOXA2 (Homo sapiens, UniProt O43364 129-215, R185T)
Chain of HOXA2 (Homo sapiens, UniProt O43364 129-215, R185T) (O43364 129-215 R185T): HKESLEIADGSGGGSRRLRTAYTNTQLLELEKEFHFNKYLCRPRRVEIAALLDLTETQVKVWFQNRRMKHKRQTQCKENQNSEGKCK

[30] = target: HOXA4 (Homo sapiens, UniProt Q00056 201-287, R217L)
Chain of HOXA4 (Homo sapiens, UniProt Q00056 201-287, R217L) (Q00056 201-287 R217L): as the sequence (Q00056 201-287 W262R) above, with R17L, R62W counted along it

[31] = target: HOXB9 (Homo sapiens, UniProt P17482 171-250)
Chain of HOXB9 (Homo sapiens, UniProt P17482 171-250) (P17482 171-250): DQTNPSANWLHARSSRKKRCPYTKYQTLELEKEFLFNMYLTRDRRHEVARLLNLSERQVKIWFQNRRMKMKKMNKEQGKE

[32] = target: HOXC9 (Homo sapiens, UniProt P31274 178-260)
Chain of HOXC9 (Homo sapiens, UniProt P31274 178-260) (P31274 178-260): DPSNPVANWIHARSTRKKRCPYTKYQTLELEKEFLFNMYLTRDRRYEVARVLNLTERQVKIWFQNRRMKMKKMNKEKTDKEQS

[33] = target: HOXC9 (Homo sapiens, UniProt P31274 178-260, R193K)
Chain of HOXC9 (Homo sapiens, UniProt P31274 178-260, R193K) (P31274 178-260 R193K): as the sequence (P31274 178-260) above, with R16K counted along it

[34] = target: HOXA2 (Homo sapiens, UniProt O43364 129-215, R185K)
Chain of HOXA2 (Homo sapiens, UniProt O43364 129-215, R185K) (O43364 129-215 R185K): as the sequence (O43364 129-215 R185T) above, with T57K counted along it

[35] = target: HOXA4 (Homo sapiens, UniProt Q00056 201-287)
Chain of HOXA4 (Homo sapiens, UniProt Q00056 201-287) (Q00056 201-287): as the sequence (Q00056 201-287 W262R) above, with R62W counted along it

[36] = target: HOXC10 (Homo sapiens, UniProt Q9NYD6 254-340, K271E)
Chain of HOXC10 (Homo sapiens, UniProt Q9NYD6 254-340, K271E) (Q9NYD6 254-340 K271E): as the sequence (Q9NYD6 254-340) above, with K18E counted along it

[37] = target: VAX1 (Homo sapiens, UniProt Q5SQQ9 86-172)
Chain of VAX1 (Homo sapiens, UniProt Q5SQQ9 86-172) (Q5SQQ9 86-172): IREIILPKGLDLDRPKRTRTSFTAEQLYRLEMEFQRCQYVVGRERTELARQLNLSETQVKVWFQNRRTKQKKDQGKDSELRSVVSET

[38] = target: HOXD13 (Homo sapiens, UniProt P35453 263-343, T313A)
Chain of HOXD13 (P35453 263-343 T313A): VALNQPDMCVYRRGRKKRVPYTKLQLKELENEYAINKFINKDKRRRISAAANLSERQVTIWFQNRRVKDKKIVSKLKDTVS

[39] = target: HOXB9 (Homo sapiens, UniProt P17482 171-250, R186Q)
Chain of HOXB9 (Homo sapiens, UniProt P17482 171-250, R186Q) (P17482 171-250 R186Q): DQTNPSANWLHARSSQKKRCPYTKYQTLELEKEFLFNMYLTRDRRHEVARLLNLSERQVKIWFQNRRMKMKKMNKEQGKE

[40] = target: HOXC9 (Homo sapiens, UniProt P31274 178-260, R222W)
Chain of HOXC9 (Homo sapiens, UniProt P31274 178-260, R222W) (P31274 178-260 R222W): as the sequence (P31274 178-260) above, with R45W counted along it

[41] = target: VAX1 (Homo sapiens, UniProt Q5SQQ9 86-172, T142I)
Chain of VAX1 (Homo sapiens, UniProt Q5SQQ9 86-172, T142I) (Q5SQQ9 86-172 T142I): as the sequence (Q5SQQ9 86-172) above, with T57I counted along it

[42] = target: HOXA2 (Homo sapiens, UniProt O43364 129-215, Y150S)
Chain of HOXA2 (Homo sapiens, UniProt O43364 129-215, Y150S) (O43364 129-215 Y150S): as the sequence (O43364 129-215 R185T) above, with Y22S, T57R counted along it

[43] = target: HOXA7 (Homo sapiens, UniProt P31268 116-202, W177C)
Chain of HOXA7 (Homo sapiens, UniProt P31268 116-202, W177C) (P31268 116-202 W177C): as the sequence (P31268 116-202) above, with W62C counted along it

[44] = target: HOXA4 (Homo sapiens, UniProt Q00056 201-287, W262F)
Chain of HOXA4 (Homo sapiens, UniProt Q00056 201-287, W262F) (Q00056 201-287 W262F): as the sequence (Q00056 201-287 W262R) above, with R62F counted along it

[45] = target: HOXA2 (Homo sapiens, UniProt O43364 129-215)
Chain of HOXA2 (Homo sapiens, UniProt O43364 129-215) (O43364 129-215): as the sequence (O43364 129-215 R185T) above, with T57R counted along it

[46] = target: VAX1 (Homo sapiens, UniProt Q5SQQ9 86-172, K157R)
Chain of VAX1 (Homo sapiens, UniProt Q5SQQ9 86-172, K157R) (Q5SQQ9 86-172 K157R): as the sequence (Q5SQQ9 86-172) above, with K72R counted along it

[47] = target: HOXB6 (Homo sapiens, UniProt P17509 132-218)
Chain of HOXB6 (Homo sapiens, UniProt P17509 132-218) (P17509 132-218): as the sequence (P17509 132-218 K202E) above, with E71K counted along it

Chain of HESX1 (Homo sapiens, UniProt Q9UBX0 95-180, R165K) (Q9UBX0 95-180 R165K): as the sequence (Q9UBX0 95-180 F115L) above, with L21F, R71K counted along it
Chain of HESX1 (Homo sapiens, UniProt Q9UBX0 95-180, P111T) (Q9UBX0 95-180 P111T): as the sequence (Q9UBX0 95-180 F115L) above, with P17T, L21F counted along it
Chain of HESX1 (Homo sapiens, UniProt Q9UBX0 95-180) (Q9UBX0 95-180): as the sequence (Q9UBX0 95-180 F115L) above, with L21F counted along it
Chain of HESX1 (Homo sapiens, UniProt Q9UBX0 95-180, R109Q) (Q9UBX0 95-180 R109Q): as the sequence (Q9UBX0 95-180 F115L) above, with R15Q, L21F counted along it

GACGGCGA
binding signal [1]: 6.46 upbm affinity estimate (log intensity, higher = more binding, comparable within an allelic series)
binding signal [2]: 6.46 upbm affinity estimate (log intensity, higher = more binding, comparable within an allelic series)
binding signal [3]: 6.44 upbm affinity estimate (log intensity, higher = more binding, comparable within an allelic series)
binding signal [4]: 6.52 upbm affinity estimate (log intensity, higher = more binding, comparable within an allelic series)
binding signal [5]: 6.44 upbm affinity estimate (log intensity, higher = more binding, comparable within an allelic series)

GACGCCGC
binding signal [6]: 7.74 upbm affinity estimate (log intensity, higher = more binding, comparable within an allelic series)
binding signal [7]: 8.08 upbm affinity estimate (log intensity, higher = more binding, comparable within an allelic series)
binding signal [8]: 9.17 upbm affinity estimate (log intensity, higher = more binding, comparable within an allelic series)
binding signal [9]: 9.29 upbm affinity estimate (log intensity, higher = more binding, comparable within an allelic series)
binding signal [10]: 7.51 upbm affinity estimate (log intensity, higher = more binding, comparable within an allelic series)
binding signal [11]: 9.27 upbm affinity estimate (log intensity, higher = more binding, comparable within an allelic series)
binding signal [12]: 8.14 upbm affinity estimate (log intensity, higher = more binding, comparable within an allelic series)
binding signal [13]: 9.2 upbm affinity estimate (log intensity, higher = more binding, comparable within an allelic series)
binding signal [14]: 9.15 upbm affinity estimate (log intensity, higher = more binding, comparable within an allelic series)
binding signal [15]: 9.2 upbm affinity estimate (log intensity, higher = more binding, comparable within an allelic series)
binding signal [16]: 9.18 upbm affinity estimate (log intensity, higher = more binding, comparable within an allelic series)
binding signal [17]: 8.18 upbm affinity estimate (log intensity, higher = more binding, comparable within an allelic series)

TGTGATAA
binding signal [1]: 7.98 upbm affinity estimate (log intensity, higher = more binding, comparable within an allelic series)
binding signal [2]: 8.21 upbm affinity estimate (log intensity, higher = more binding, comparable within an allelic series)
binding signal [4]: 7.65 upbm affinity estimate (log intensity, higher = more binding, comparable within an allelic series)

TATTGCCA
binding signal [1]: 7.79 upbm affinity estimate (log intensity, higher = more binding, comparable within an allelic series)
binding signal [2]: 7.9 upbm affinity estimate (log intensity, higher = more binding, comparable within an allelic series)
binding signal [4]: 7.47 upbm affinity estimate (log intensity, higher = more binding, comparable within an allelic series)

CGGCGAGC
binding signal [6]: 7.79 upbm affinity estimate (log intensity, higher = more binding, comparable within an allelic series)
binding signal [18]: 7.05 upbm affinity estimate (log intensity, higher = more binding, comparable within an allelic series)
binding signal [10]: 7.74 upbm affinity estimate (log intensity, higher = more binding, comparable within an allelic series)
binding signal [19]: 7.11 upbm affinity estimate (log intensity, higher = more binding, comparable within an allelic series)

CATTAATG
binding signal [6]: 13.4 upbm affinity estimate (log intensity, higher = more binding, comparable within an allelic series)
binding signal [20]: 11.8 upbm affinity estimate (log intensity, higher = more binding, comparable within an allelic series)
binding signal [21]: 10.3 upbm affinity estimate (log intensity, higher = more binding, comparable within an allelic series)
binding signal [22]: 10.7 upbm affinity estimate (log intensity, higher = more binding, comparable within an allelic series)
binding signal [23]: 12.8 upbm affinity estimate (log intensity, higher = more binding, comparable within an allelic series)
binding signal [24]: 12.5 upbm affinity estimate (log intensity, higher = more binding, comparable within an allelic series)
binding signal [25]: 12 upbm affinity estimate (log intensity, higher = more binding, comparable within an allelic series)
binding signal [26]: 12.3 upbm affinity estimate (log intensity, higher = more binding, comparable within an allelic series)
binding signal [8]: 11.8 upbm affinity estimate (log intensity, higher = more binding, comparable within an allelic series)
binding signal [27]: 11.8 upbm affinity estimate (log intensity, higher = more binding, comparable within an allelic series)
binding signal [9]: 12.2 upbm affinity estimate (log intensity, higher = more binding, comparable within an allelic series)
binding signal [28]: 10.3 upbm affinity estimate (log intensity, higher = more binding, comparable within an allelic series)
binding signal [29]: 12.6 upbm affinity estimate (log intensity, higher = more binding, comparable within an allelic series)
binding signal [30]: 12.3 upbm affinity estimate (log intensity, higher = more binding, comparable within an allelic series)
binding signal [31]: 12.1 upbm affinity estimate (log intensity, higher = more binding, comparable within an allelic series)
binding signal [10]: 14 upbm affinity estimate (log intensity, higher = more binding, comparable within an allelic series)
binding signal [32]: 12.9 upbm affinity estimate (log intensity, higher = more binding, comparable within an allelic series)
binding signal [13]: 11.9 upbm affinity estimate (log intensity, higher = more binding, comparable within an allelic series)
binding signal [33]: 12.8 upbm affinity estimate (log intensity, higher = more binding, comparable within an allelic series)
binding signal [34]: 13.4 upbm affinity estimate (log intensity, higher = more binding, comparable within an allelic series)
binding signal [14]: 10.5 upbm affinity estimate (log intensity, higher = more binding, comparable within an allelic series)
binding signal [35]: 14.2 upbm affinity estimate (log intensity, higher = more binding, comparable within an allelic series)
binding signal [36]: 12.2 upbm affinity estimate (log intensity, higher = more binding, comparable within an allelic series)
binding signal [15]: 11 upbm affinity estimate (log intensity, higher = more binding, comparable within an allelic series)
binding signal [37]: 12.7 upbm affinity estimate (log intensity, higher = more binding, comparable within an allelic series)
binding signal [38]: 11.6 upbm affinity estimate (log intensity, higher = more binding, comparable within an allelic series)
binding signal [39]: 11.9 upbm affinity estimate (log intensity, higher = more binding, comparable within an allelic series)
binding signal [40]: 11 upbm affinity estimate (log intensity, higher = more binding, comparable within an allelic series)
binding signal [41]: 12.5 upbm affinity estimate (log intensity, higher = more binding, comparable within an allelic series)
binding signal [16]: 10.9 upbm affinity estimate (log intensity, higher = more binding, comparable within an allelic series)
binding signal [42]: 11.1 upbm affinity estimate (log intensity, higher = more binding, comparable within an allelic series)
binding signal [43]: 8.9 upbm affinity estimate (log intensity, higher = more binding, comparable within an allelic series)
binding signal [44]: 11.7 upbm affinity estimate (log intensity, higher = more binding, comparable within an allelic series)
binding signal [45]: 12.3 upbm affinity estimate (log intensity, higher = more binding, comparable within an allelic series)
binding signal [46]: 12.8 upbm affinity estimate (log intensity, higher = more binding, comparable within an allelic series)
binding signal [47]: 12.4 upbm affinity estimate (log intensity, higher = more binding, comparable within an allelic series)
